Data as given in PubChem BioAssay.
The source made the active and inactive calls. Unless noted, how the calls were made is not given here.

Tests used:
[1] = HepG2 liver cancer cell viability effects, profiling panel, resazurin fluorescence, 24 h, PK04 Diversity Set (AID 1172); conditions: higher = more signal
[2] = basal S. cerevisiae growth modulation, no modifier, primary screen, OD600, strain BY4716, 24 h, basal condition (AID 1173); conditions: OD600, 24 h, higher = more signal, called active from +8 up or from −8 down
[3] = MM1S myeloma cell viability, profiling panel, resazurin fluorescence, basal, 24 h, PK04 Diversity Set (AID 1174); conditions: higher = more signal, called active from +8 up or from −8 down;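 further: MM1S multiple myeloma cell line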
[4] = biological target: Dihydroorotate dehydrogenase (quinone), mitochondrial (Plasmodium falciparum (isolate 3D7)) (UniProt Q08210); assay: PfDHODH enzyme inhibitors, primary screen, biochemical, C-terminal His tag, absorbance 600 nm (AID 1175); conditions: DCIP absorbance 600 nm, higher = more signal, called active from +8 up or from −8 down;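 further: recombinant parasite enzyme with a five histidine tag at its C terminus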
[5] = P. aeruginosa biofilm formation inhibitors, primary screen, strain PAO1, LB-PBS medium, absorbance 600 nm (AID 1176); conditions: P. aeruginosa PAO1 growth/biofilm, A600, 12 h; higher = more signal
[6] = S. cerevisiae RM11-1a growth modifiers, primary screen, strain RM11-1a, OD600, basal, 24 h (AID 1177); conditions: OD600, 24 h, higher = more signal, called active from +8 up or from −8 down;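 further: cultures grown under basal conditions with no added stressor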
[7] = E. coli acrAB mutant growth effects, primary screen, E. coli filamentation inducers, strain DRC39, OD650, 24 h (AID 1178); conditions: higher = more signal, called active from +8 up or from −8 down;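 further: growth measured as culture turbidity by optical density at 650 nm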
[8] = E. coli acrAB mutant growth effects, primary screen, E. coli filamentation inducers, strain DRC39, OD650, 48 h (AID 1179);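 further: screen aims at cell division blockers that make cells filament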; conditions: E. coli DRC39 delta-acrAB growth, higher = more signal, called active from +8 up or from −8 down
[9] = RPMI8226 myeloma cell viability, profiling panel, resazurin fluorescence, basal, 24 h, PK04 Diversity Set (AID 1180); conditions: higher = more signal;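 further: RPMI8826 multiple myeloma cell line at 5000 cells per well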
[10] = biological target: E3 ubiquitin-protein ligase XIAP (Homo sapiens) (UniProt P98170); assay: XIAP binders, primary screen, biophysical, small-molecule microarray, fluorescence 635 nm (AID 1181); conditions: small-molecule microarray binding, higher = more signal;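 further: score merges 667 nm emission and signal to noise over triplicate slides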
[11] = system: XIP peptide (Xip251-270) binding; assay: small-molecule binders of XIP peptide, primary screen, biochemical, small-molecule microarray, fluorescence 635/667 nm, 0.1 µg/mL protein (AID 1182); conditions: fluorescent protein binding, 635 nm, higher = more signal, called active from +8 up or from −8 down
[12] = system: XIP peptide (Xip251-270); assay: small-molecule binders of XIP peptide, primary screen, biochemical, small-molecule microarray, fluorescence 635/667 nm, 0.5 µg/mL protein (AID 1183); conditions: small-molecule microarray binding, fluorescence 635 nm; higher = more signal
[13] = Plasmodium falciparum growth inhibition, primary screen, strain 3D7, DAPI fluorescence, 100 nL (AID 1184);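 further: parasites grown inside human red blood cells in medium with human serum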; conditions: P. falciparum 3D7 growth, 3 d, higher = more signal
[14] = biological target: Homeobox protein Hox-A13 (Mus musculus) (UniProt Q62424); assay: inhibitors of HoxA13-DNA binding, primary screen, biochemical, fluorescence polarization, labeled oligonucleotide (AID 1185); conditions: 15 min, higher = more signal, called active from +8 up or from −8 down
[15] = inhibitors of hydroxyurea-induced Chk1 phosphorylation, primary screen, imaging, HeLa, phospho-Chk1 antibody, percent positive cells (AID 1186); conditions: hydroxyurea-induced phospho-Chk1 immunofluorescence imaging, higher = more signal
[16] = inhibitors of hydroxyurea-induced Chk1 phosphorylation, primary screen, imaging, HeLa, phospho-Chk1 nuclear intensity (AID 1187); conditions: hydroxyurea-induced phospho-Chk1 immunofluorescence imaging, higher = more signal

Dihydroorotate dehydrogenase (quinone), mitochondrial (Plasmodium falciparum (isolate 3D7)), sequence (Q08210 whole entry, looked up): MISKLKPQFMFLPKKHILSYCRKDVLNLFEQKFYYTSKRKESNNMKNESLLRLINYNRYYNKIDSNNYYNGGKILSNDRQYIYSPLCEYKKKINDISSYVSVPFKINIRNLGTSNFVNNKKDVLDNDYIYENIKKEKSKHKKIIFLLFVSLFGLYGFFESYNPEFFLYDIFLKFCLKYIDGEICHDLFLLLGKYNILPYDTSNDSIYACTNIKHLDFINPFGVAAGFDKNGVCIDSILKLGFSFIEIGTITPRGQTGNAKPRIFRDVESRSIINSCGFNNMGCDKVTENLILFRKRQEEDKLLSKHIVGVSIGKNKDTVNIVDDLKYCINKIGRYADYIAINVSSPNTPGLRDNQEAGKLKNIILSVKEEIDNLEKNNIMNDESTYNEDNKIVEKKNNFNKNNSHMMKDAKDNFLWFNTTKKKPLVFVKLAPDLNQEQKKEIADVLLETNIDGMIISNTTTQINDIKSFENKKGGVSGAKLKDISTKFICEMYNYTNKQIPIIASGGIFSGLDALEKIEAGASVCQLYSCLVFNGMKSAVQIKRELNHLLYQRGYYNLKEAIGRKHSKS
E3 ubiquitin-protein ligase XIAP (Homo sapiens), sequence (P98170 whole entry, looked up): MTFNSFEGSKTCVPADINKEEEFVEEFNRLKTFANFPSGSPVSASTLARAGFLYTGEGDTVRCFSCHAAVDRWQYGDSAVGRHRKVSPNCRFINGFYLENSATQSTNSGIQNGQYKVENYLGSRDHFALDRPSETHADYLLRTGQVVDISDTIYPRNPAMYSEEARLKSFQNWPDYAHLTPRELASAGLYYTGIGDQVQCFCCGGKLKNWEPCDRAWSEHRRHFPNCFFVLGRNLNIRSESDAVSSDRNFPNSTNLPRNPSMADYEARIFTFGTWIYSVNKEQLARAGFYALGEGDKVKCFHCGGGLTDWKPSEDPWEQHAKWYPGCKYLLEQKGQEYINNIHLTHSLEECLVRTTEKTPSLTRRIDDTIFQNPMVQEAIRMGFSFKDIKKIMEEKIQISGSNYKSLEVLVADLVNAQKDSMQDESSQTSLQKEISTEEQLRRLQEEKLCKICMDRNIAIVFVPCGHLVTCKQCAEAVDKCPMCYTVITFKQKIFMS
Homeobox protein Hox-A13 (Mus musculus), sequence (Q62424 whole entry, looked up): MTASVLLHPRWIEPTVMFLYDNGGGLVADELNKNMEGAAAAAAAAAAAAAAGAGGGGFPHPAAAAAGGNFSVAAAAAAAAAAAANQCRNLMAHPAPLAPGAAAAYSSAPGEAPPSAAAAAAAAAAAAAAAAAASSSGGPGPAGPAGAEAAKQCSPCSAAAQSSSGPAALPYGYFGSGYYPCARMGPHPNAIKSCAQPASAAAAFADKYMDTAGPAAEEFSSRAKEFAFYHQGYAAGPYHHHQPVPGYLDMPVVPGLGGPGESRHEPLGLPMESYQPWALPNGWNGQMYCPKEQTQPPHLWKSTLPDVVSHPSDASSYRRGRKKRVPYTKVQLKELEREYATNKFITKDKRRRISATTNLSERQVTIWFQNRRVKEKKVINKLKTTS

## COC(=O)C(CC#Cc1ccc2c(c1)[C@]1(C(=O)N2)[C@H](c2ccc(O)cc2)N2[C@H](c3ccccc3)[C@H](c3ccccc3)OC(=O)[C@H]2[C@@H]1C(=O)N1CCc2cc(OC)c(OC)cc2C1)C(=O)OC
[1]
  z-score: 0.445
[2]
  z-score: 0.954 (inactive)
[3]
  z-score: -0.938 (inactive)
[4]
  composite z-score: -11.2 (active)
[5]
  z-score: 0.573 (inactive)
[6]
  z-score: 1.58 (inactive)
[7]
  z-score: -0.158 (inactive)
[8]
  z-score: -0.627 (inactive)
[9]
  z-score: -4.12
[10]
  composite z-score: -0.117
[11]
  composite z-score: 1.78 (inactive)
[12]
  composite z-score: 0.779
[13]
  z-score: -2.02
[14]
  z-score: -2.32 (inactive)
[15]
  z-score: 0.323 (inactive)
[16]
  z-score: 0.0329 (inactive)

## COC(=O)[C@@H]1N=C(c2ccc(OCCCO)cc2)O[C@@H]1c1ccccc1CN=[N+]=[N-]
[1]
  z-score: 1.25
[2]
  z-score: -1.46 (inactive)
[3]
  z-score: 0.55 (inactive)
[4]
  composite z-score: -0.487 (inactive)
[5]
  z-score: -0.636 (inactive)
[6]
  z-score: 0.657 (inactive)
[7]
  z-score: 0.0547 (inactive)
[8]
  z-score: 0.396 (inactive)
[9]
  z-score: 0.11
[10]
  composite z-score: 0.279
[11]
  composite z-score: 0.0222 (inactive)
[12]
  composite z-score: 0.362
[13]
  z-score: -0.776
[14]
  z-score: -2.74 (inactive)
[15]
  z-score: -0.196 (inactive)
[16]
  z-score: -0.0701 (inactive)

## CCCCC(=C=CC[C@H](O)c1ccc(OCCO)cc1)C[C@H](O)c1ccccn1
[1]
  z-score: 0.325
[2]
  z-score: -0.265 (inactive)
[3]
  z-score: 0.747 (inactive)
[4]
  composite z-score: -2.06 (inactive)
[5]
  z-score: -0.247 (inactive)
[6]
  z-score: 0.387 (inactive)
[7]
  z-score: 1.45 (inactive)
[8]
  z-score: 0.949 (inactive)
[9]
  z-score: 1.76
[10]
  composite z-score: -0.142
[11]
  composite z-score: 0.575 (inactive)
[12]
  composite z-score: 0.645
[13]
  z-score: -0.593
[14]
  z-score: -5.18 (inactive)
[15]
  z-score: 0.203 (inactive)
[16]
  z-score: 0.451 (inactive)

## C[N+](C)(C)CCCC[C@@H]1NC(=O)[C@H]2C[C@@H](C(=O)NCCCCCNC(=O)CS)[C@@H](c3ccc(O)cc3)N2C1=O
[1]
  z-score: -0.532
[2]
  z-score: -0.905 (inactive)
[3]
  z-score: 0.469 (inactive)
[4]
  composite z-score: -1.3 (inactive)
[5]
  z-score: 0.82 (inactive)
[6]
  z-score: -2.28 (inactive)
[7]
  z-score: 0.902 (inactive)
[8]
  z-score: 1.33 (inactive)
[9]
  z-score: -0.178
[10]
  composite z-score: -0.216
[11]
  composite z-score: 0.949 (inactive)
[12]
  composite z-score: 0.696
[13]
  z-score: -0.0941
[14]
  z-score: -0.677 (inactive)
[15]
  z-score: 0.0225 (inactive)
[16]
  z-score: 0.579 (inactive)

## C=CCC(OC(C)=O)[C@@H]1[C@@H](N(Cc2ccc(-c3cccc(C(F)(F)F)c3)o2)C(=O)c2cccc3ccccc23)c2cc(OCCCO)ccc2N1C(=O)c1ccc2ccccc2n1 (some centres not stated)
[1]
  z-score: -0.892
[2]
  z-score: -0.606 (inactive)
[3]
  z-score: -0.864 (inactive)
[4]
  composite z-score: 0.995 (inactive)
[5]
  z-score: -0.51 (inactive)
[6]
  z-score: 0.356 (inactive)
[7]
  z-score: 0.249 (inactive)
[8]
  z-score: -0.195 (inactive)
[9]
  z-score: -0.804
[10]
  composite z-score: -0.227
[11]
  composite z-score: -0.279 (inactive)
[12]
  composite z-score: -0.0301
[13]
  z-score: -2.15
[14]
  z-score: -2.09 (inactive)
[15]
  z-score: -0.131 (inactive)
[16]
  z-score: 0.228 (inactive)

## C[N+](C)(C)CCCCCCNC(=O)[C@@H]1C[C@@H]2C(=O)N[C@@H](Cc3ccccc3)C(=O)N2[C@@H]1c1ccc(O)cc1
[1]
  z-score: 1.17
[2]
  z-score: -0.471 (inactive)
[3]
  z-score: 0.224 (inactive)
[4]
  composite z-score: -0.77 (inactive)
[5]
  z-score: 0.615 (inactive)
[6]
  z-score: -0.0653 (inactive)
[7]
  z-score: 0.457 (inactive)
[8]
  z-score: 0.492 (inactive)
[9]
  z-score: 0.25
[10]
  composite z-score: -0.0882
[11]
  composite z-score: 1.13 (inactive)
[12]
  composite z-score: 0.841
[13]
  z-score: -0.324
[14]
  z-score: -2.44 (inactive)
[15]
  z-score: 0.459 (inactive)
[16]
  z-score: 0.496 (inactive)

## COC(=O)C1=CC(CCCO)=CC(C2CC2)N(Cc2cccc(OC(F)(F)F)c2)C=C1C(=O)OC (configuration not stated)
[1]
  z-score: 0.588
[2]
  z-score: -1.76 (inactive)
[3]
  z-score: 0.348 (inactive)
[4]
  composite z-score: -6.2 (inactive)
[5]
  z-score: 0.034 (inactive)
[6]
  z-score: 0.0808 (inactive)
[7]
  z-score: 1.01 (inactive)
[8]
  z-score: 1.1 (inactive)
[9]
  z-score: 0.693
[10]
  composite z-score: -0.22
[11]
  composite z-score: 0.737 (inactive)
[12]
  composite z-score: 0.668
[13]
  z-score: -1.37
[14]
  z-score: -7.83 (inactive)
[15]
  z-score: -0.316 (inactive)
[16]
  z-score: -0.0702 (inactive)
